Measurements reported in PubChem BioAssay (NCATS).
Several values for one entry are separate records, joined by “and”; a condition that tells them apart may be missing. Equal values may be shown once. Unmarked numbers belong to inactive results. Results filed as inconclusive are left out. Entries that show only a call come without a potency. Activity calls are given as the source filed them. Unless noted, calls follow the shape of the dose curve; as a rule, active = well fitted curve in the direction sought with a large enough effect; inconclusive = small, poorly fitted or top-dose-only effect, or another doubt; inactive = no such curve, though single readings can be large; an effect the other way counts as inactive or inconclusive.

Assays:
[1] = qHTS to identify inhibitors of the type 1 interferon - major histocompatibility complex class I in skeletal muscle: primary screen against the NCATS Pharmaceutical Collection (AID 1347407);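 also: luminescence of HiBiT knocked into endogenous HLA-B as interferon-induced MHC class I level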; also: potency is read from the fitted curve at half-maximal effect
Method in brief: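 HLA-B HiBiT myoblasts, dexamethasone-free growth medium + 4 ng/ml IFN-b; compounds pinned 1 h after seeding, […] from 46 uM; 24 h, 37 C, 5% CO2; lytic HiBiT detection, 10 min RT, luminescence.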

[2] = biological target: Protein phosphatase 1D (Homo sapiens) (UniProt O15297); assay: RapidFire Mass Spectrometry qHTS Assay for Modulators of WT P53-Induced Phosphatase 1 (WIP1) (AID 1347424);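 also: amount of dephosphorylated VEPPL-S-QETFS peptide product formed by WIP1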; also: potency is read from the fitted curve at half-maximal effect; as to activity change, negative = inhibition: series mostly up to about 63 µM
Method in brief: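 10 nM WIP1 + cpd, 1 h RT; + 2 uM VEPPL-pS-QETFS, 5 min RT; stop 0.5% formic acid; labelled product standard 1 uM; RapidFire MS. Buffer 50 mM Tris pH 7.5, 30 mM MgCl2, 1 mM TCEP.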

[3] = biological target: Protein phosphatase 1D (Homo sapiens) (UniProt O15297); assay: Rhodamine-PBP qHTS Assay for Modulators of WT P53-Induced Phosphatase 1 (WIP1) (AID 1347425)
Method in brief: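 The read-out is the change in Rhodamine-PBP fluorescence (f1 - f0, ex 525/em 598 nm) as Pi is released, read each minute for 11 min. Final reaction: 5 nM WIP1, 10 uM phosphopeptide VEPPL-pS-QETFS, 10 uM Rh-PBP, 50 mM Tris-HCl pH 7.5, 30 mM MgCl2. Compound was preincubated with enzyme for 1 hour at room temperature.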

[4] = Primary qHTS for inhibitors of SARS-S pseudo-typed particle cell entry (AID 1479145; calls by dose curve; also: nearly all actives have a fitted effect of over 45% in size; as to activity change, negative = inhibition: series mostly up to about 57 µM)
[5] = Primary qHTS for Huh7 cytotoxicity: counterscreen for inhibitors of MERS-S pseudotyped particle cell entry (AID 1479147; calls by dose curve)
[6] = Primary qHTS for inhibitors of MERS-S pseudo-typed particle cell entry (AID 1479149; calls by dose curve; also: nearly all actives have a fitted effect of over 60% in size; as to activity change, negative = inhibition: series mostly up to about 57 µM)
[7] = Primary qHTS for Vero E6 cytotoxicity: counterscreen for inhibitors of SARS-S pseudo-typed particle cell entry (AID 1479150; calls by dose curve)
[8] = Primary qHTS for inhibitors of La Crosse Virus (LACV) - induced cell death in SH-SY5Y cells (AID 1508616);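 also: top concentration of the series differs between compounds; higher means more rescue of cells from virus-induced death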
Method in brief: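 Protection against LACV-induced cell death is scored in SH-SY5Y cells exposed to compounds and virus (0.01 MOI) for 6 days. Data normalized to virus-infected DMSO wells and virus-free DMSO wells.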

[9] = biological target: Calcium and integrin-binding protein 1 (Homo sapiens) (UniProt Q99828); assay: Primary qHTS for Identification of Calcium Integrin Binding Protein 1 (CIB1) Competitor (AID 1508620);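 also: GST tagged CIB1 binding a fluorescein labelled alphaIIb integrin peptide tracer; top concentration of the series differs between compounds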
Method in brief: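 CIB1-GST (1 uM final) and compound incubated 15 min at room temperature before adding FITC-alphaIIb peptide tracer (100 nM final). Competition for binding read by fluorescence polarization (ex 480, em 540) after another 15 min at room temperature.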

[10] = qHTS to identify inhibitors of the type 1 interferon - major histocompatibility complex class I in skeletal muscle: primary screen against the NCATS Mechanism Interrogation Plate v5.0 (MIPE) Libary (AID 1347411); also: nearly all actives have a fitted effect of over 65% in size
Method in brief: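 Luminescence from HiBiT-tagged endogenous HLA-B*08:01 served as the MHC class I read-out. CRISPR-engineered C25cl48 human myoblasts received 4.0 ng/ml IFN-beta plus compound for 24 hrs, with an 11-point, 1:3 series topping at 46 uM final.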

[11] = qHTS to identify inhibitors of the type 1 interferon - major histocompatibility complex class I in skeletal muscle: primary screen against the NCATS LOPAC collection (AID 1347405);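 also: lytic HiBiT luminescence reporting HLA-B protein level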
Method in brief: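 Luminescence from HiBiT fused to endogenous HLA-B in CRISPR-engineered human myoblasts served as the read-out. Cells received 4.0 ng/ml IFN-beta plus compound (seven concentrations, 1:4.3 steps, highest 46 uM final) for 24 hrs before lytic detection.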

[12] = qHTS for inhibitors of adenylyl cyclases using a fission yeast platform: a pilot screen against the NCATS LOPAC library (AID 1347410)
Method in brief: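 Read-out: fbp1-GFP fluorescence by laser scanning cytometry (488 nm laser), a gain of signal when AC/cAMP-PKA signalling is inhibited. Strain CHP2027 expressing AC9, GNAS and PDE4D2; compounds at up to 57 µM; 18 h, 30C.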

[13] = Validation qHTS assay for inhibitors of Activation Induced Cytidine Deaminase (AID): UDG Counterscreen signal (AID 1347427)
Method in brief: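 Counterscreen read of UDG activity (2 U/mL, 4/3x) in the FRET deamination format with AID (1 uM, 4/3x), DJC20/DJC23 substrates (250 nM, 4x), 4 h at room temperature. NaOH stop, fluorescence at 560 ex/665 em.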

[14] = biological target: Single-stranded DNA cytosine deaminase (Homo sapiens) (UniProt Q9GZX7); assay: Validation qHTS assay for inhibitors of Activation Induced Cytidine Deaminase (AID): AID signal (AID 1347429)
Method in brief: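 Fluorescence at 540 nm excitation and 590 nm emission reports ssDNA cytosine deamination by AID, with UDG in the same well. Compound-treated reactions ran 4 hr at room temperature with DJC20/DJC23 substrate, followed by 30 min NaOH treatment.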

[15] = Confirmatory qHTS for VERO E6 Cytotoxicity Assay: Counterscreen for SARS-CoV-2 CPE Assay (AID 1508605; calls by dose curve; also: series mostly up to about 20 µM; nearly all actives have a fitted effect of over 60% in size)
[16] = biological target: Calcium and integrin-binding protein 1 (Homo sapiens) (UniProt Q99828); assay: Validation qHTS for Identification of Calcium Integrin Binding protein 1 (CIB1) Competitor (AID 1508618)
Method in brief: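 CIB1-GST (1 uM final) incubated 15 min at room temperature with compounds (up to 114 uM), then FITC-labelled alphaIIb peptide (100 nM) added. FP read (Ex 480/Em 540) after 15 min, pH 7.4 buffer containing 5 mM CaCl2.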

[17] = Confirmatory qHTS for small molecule stabilizers of the endoplasmic reticulum resident proteome: Secreted ER Calcium Modulated Protein (SERCaMP) assay (AID 1508628); also: potency is read from the fitted curve at half-maximal effect; nearly all actives have a fitted effect of over 40% in size
Method in brief: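 SH-SY5Y cells stably expressing GLuc-SERCaMP, treated 16 h with compound (primary 1.53, 7.67, 38.3 uM; confirmation 11 concentrations, up to 76.6 uM), then 100 nM thapsigargin for 4 h. Secreted Gaussia luciferase in medium read by coelenterazine luminescence.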

Sequence of Calcium and integrin-binding protein 1 (Homo sapiens) (Q99828 whole entry, looked up): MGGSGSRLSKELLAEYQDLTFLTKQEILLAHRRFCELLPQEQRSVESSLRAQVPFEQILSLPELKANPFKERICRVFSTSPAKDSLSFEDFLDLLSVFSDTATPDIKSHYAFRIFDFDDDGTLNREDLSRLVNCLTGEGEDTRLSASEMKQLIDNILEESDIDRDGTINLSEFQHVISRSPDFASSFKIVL
Sequence of Protein phosphatase 1D (Homo sapiens) (O15297 whole entry, looked up): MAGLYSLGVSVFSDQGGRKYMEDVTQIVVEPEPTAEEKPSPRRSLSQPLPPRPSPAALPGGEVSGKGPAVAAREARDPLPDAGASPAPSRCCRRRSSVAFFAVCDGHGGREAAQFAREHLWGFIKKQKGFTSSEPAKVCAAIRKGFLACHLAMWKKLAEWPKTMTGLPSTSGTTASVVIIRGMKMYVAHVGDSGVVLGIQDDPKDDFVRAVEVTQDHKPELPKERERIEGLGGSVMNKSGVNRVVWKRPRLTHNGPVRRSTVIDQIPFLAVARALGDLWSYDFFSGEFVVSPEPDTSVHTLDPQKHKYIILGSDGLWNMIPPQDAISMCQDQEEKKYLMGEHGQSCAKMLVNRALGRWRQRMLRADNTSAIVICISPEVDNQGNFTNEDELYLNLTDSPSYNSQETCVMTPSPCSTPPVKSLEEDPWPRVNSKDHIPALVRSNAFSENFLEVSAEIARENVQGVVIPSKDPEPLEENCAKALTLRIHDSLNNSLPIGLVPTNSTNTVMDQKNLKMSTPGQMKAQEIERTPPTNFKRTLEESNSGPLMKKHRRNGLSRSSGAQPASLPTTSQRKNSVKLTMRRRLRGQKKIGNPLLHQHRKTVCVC
Sequence of Single-stranded DNA cytosine deaminase (Homo sapiens) (Q9GZX7 whole entry, looked up): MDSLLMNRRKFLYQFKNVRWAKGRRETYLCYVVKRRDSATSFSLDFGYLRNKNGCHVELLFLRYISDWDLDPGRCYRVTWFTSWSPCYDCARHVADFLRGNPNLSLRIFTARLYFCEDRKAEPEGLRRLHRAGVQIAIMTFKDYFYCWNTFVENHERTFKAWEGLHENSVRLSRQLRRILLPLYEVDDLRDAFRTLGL

CC(C)(C)NCC(O)c1cc(Cl)c(N)c(C(F)(F)F)c1 (stereo not given)
Potency [1]: inactive | Potency [2]: inactive | outcome [3]: inactive | Potency [4]: inactive | Potency [5]: inactive | Potency [6]: inactive | Potency [7]: inactive | outcome [8]: inactive | Potency [9]: inactive

C[C@]12Cc3cn[nH]c3C[C@@H]1CC[C@@H]1[C@@H]2CC[C@@]2(C)[C@H]1CC[C@]2(C)O
Potency [1]: inactive | Potency [10]: inactive | Potency [2]: inactive | outcome [3]: inactive | outcome [8]: inactive

C#CC(O)(C=CCl)CC (stereo not given)
Potency [1]: inactive | Potency [2]: inactive | outcome [3]: inactive | Potency [4]: inactive | Potency [5]: inactive | Potency [6]: inactive | Potency [7]: inactive | outcome [8]: inactive | Potency [9]: inactive

O=C(CCCN1CCC2(CC1)C(=O)NCN2c1ccccc1)c1ccc(F)cc1
outcome [11]: inactive | Potency [1]: inactive | outcome [12]: inactive | Potency [2]: inactive | outcome [3]: inactive | outcome [13]: inactive | outcome [14]: inactive | Potency [4]: inactive | Potency [15]: inactive | outcome [16]: inactive | Potency [17]: 5.62 µM (active) and 2.24 µM (active) and 3.16 µM (active)

Clc1ccc(C(c2ccc(Cl)cc2)C(Cl)(Cl)Cl)cc1
Potency [1]: inactive | Potency [2]: inactive | outcome [3]: inactive | Potency [4]: inactive | Potency [5]: inactive | Potency [6]: inactive | Potency [7]: inactive | outcome [8]: inactive

C[C@]12CCC(=O)C=C1CC[C@@H]1[C@@H]2CC[C@]2(C)C(=O)CC[C@@H]12
Potency [1]: inactive | Potency [2]: inactive | outcome [3]: inactive | Potency [4]: inactive | Potency [5]: inactive | Potency [6]: inactive | Potency [7]: inactive | outcome [8]: inactive | Potency [9]: inactive

NCCc1ccc(O)cc1
outcome [11]: inactive | Potency [1]: inactive | outcome [12]: inactive | Potency [2]: inactive | outcome [3]: inactive | outcome [13]: inactive | outcome [14]: inactive | outcome [8]: inactive | outcome [16]: inactive | Potency [9]: inactive

COP(=S)(OC)Oc1ccc(S(=O)(=O)N(C)C)cc1
Potency [1]: inactive | Potency [2]: inactive | outcome [3]: inactive | Potency [4]: inactive | Potency [5]: inactive | Potency [6]: inactive | Potency [7]: inactive | outcome [8]: inactive | Potency [9]: inactive

O=P1(N(CCCl)CCCl)NCCCO1 (stereo not given)
outcome [11]: inactive | Potency [1]: inactive | outcome [12]: inactive | Potency [10]: inactive | outcome [3]: inactive | outcome [13]: inactive | outcome [14]: inactive | Potency [4]: inactive | Potency [5]: inactive | Potency [6]: inactive | Potency [7]: inactive | outcome [8]: inactive | outcome [16]: inactive

O=C(O)CCCc1ccc(N(CCCl)CCCl)cc1
Potency [1]: inactive | Potency [10]: inactive | Potency [2]: inactive | outcome [3]: inactive | outcome [13]: inactive | outcome [14]: inactive | Potency [5]: inactive | Potency [6]: inactive | Potency [7]: inactive | outcome [8]: inactive | Potency [9]: inactive

CCCCCN(C)CCC(O)(P(=O)(O)O)P(=O)(O)O
outcome [11]: inactive | outcome [12]: inactive | activity change, negative = inhibition [4]: -12.9% [at 11.4 µM] | activity change, negative = cytotoxicity [5]: 3.48% [at 11.4 µM] | activity change, negative = inhibition [6]: -24.6% [at 11.4 µM] | activity change, negative = cytotoxicity [7]: 1.39% [at 11.4 µM] | outcome [16]: inactive

C=CCC1(C(C)CC)C(=O)NC(=O)NC1=O (stereo not given)
Potency [1]: inactive | Potency [2]: inactive | outcome [3]: inactive | Potency [4]: inactive | Potency [5]: inactive | Potency [6]: inactive | Potency [7]: inactive | outcome [8]: inactive | Potency [9]: inactive

Oc1ccc(Cl)cc1
Potency [1]: inactive | Potency [2]: inactive | outcome [3]: inactive | Potency [4]: inactive | Potency [5]: inactive | Potency [6]: inactive | Potency [7]: inactive | outcome [8]: inactive

COP(=S)(OC)Oc1ccc(SC)c(C)c1
Potency [1]: inactive | Potency [2]: inactive | outcome [3]: inactive | Potency [4]: inactive | Potency [5]: inactive | Potency [6]: inactive | Potency [7]: inactive | outcome [8]: inactive | Potency [9]: inactive

Cc1ncsc1CCCl
outcome [11]: inactive | Potency [1]: inactive | outcome [12]: inactive | Potency [2]: inactive | outcome [3]: inactive | outcome [13]: inactive | outcome [14]: inactive | Potency [4]: inactive | Potency [5]: inactive | Potency [6]: inactive | Potency [7]: inactive | outcome [8]: inactive | outcome [16]: inactive

C[C@]12CC[C@@H]3c4ccc(OC(=O)N(CCCl)CCCl)cc4CC[C@H]3[C@@H]1CC[C@@H]2O
Potency [1]: inactive | Potency [2]: inactive | outcome [3]: inactive | Potency [4]: inactive | Potency [5]: inactive | Potency [6]: inactive | Potency [7]: inactive | outcome [8]: inactive

NC1=NC(=O)C(c2ccccc2)O1 (stereo not given)
Potency [1]: inactive | Potency [2]: inactive | outcome [3]: inactive | outcome [8]: inactive | Potency [9]: inactive

CC(C(=O)c1ccccc1)N(C)C (stereo not given)
Potency [1]: inactive | Potency [2]: inactive | outcome [3]: inactive | outcome [8]: inactive

CC(Cc1ccccc1)N(C)Cc1ccco1 (stereo not given)
Potency [1]: inactive | Potency [2]: inactive | outcome [3]: inactive | outcome [8]: inactive

C[C@]12CC[C@H]3[C@@H](CC[C@@]45O[C@H]4C(O)=C(C#N)C[C@]35C)[C@H]1CC[C@H]2O
Potency [1]: 11.8 µM (active) | Potency [2]: inactive | outcome [3]: inactive | Potency [5]: inactive | Potency [7]: inactive | outcome [8]: inactive

CCCN(CCC)C(=O)Cc1c(-c2ccc(Cl)cc2)nc2ccc(Cl)cn12
Potency [1]: inactive | Potency [2]: inactive | outcome [3]: inactive | outcome [8]: inactive

O=c1[nH]c2ccccc2n1C1CCNCC1
Potency [1]: inactive | Potency [2]: inactive | outcome [3]: inactive | outcome [8]: inactive | Potency [9]: inactive

CC[N+]1(CC)CCC(OC(=O)C(O)(c2ccccc2)c2ccccc2)C1 (stereo not given)
Potency [1]: inactive | Potency [2]: inactive | outcome [3]: inactive | outcome [8]: inactive

C[C@]12CCC(=O)C=C1CC[C@@H]1[C@H]3CC[C@](C)(O)[C@@]3(C)CC[C@@H]12
Potency [1]: inactive | Potency [2]: inactive | outcome [3]: inactive | outcome [8]: inactive | Potency [9]: inactive

C#C[C@]1(O)CC[C@H]2[C@@H]3CCC4=CC(=O)CC[C@]4(C)[C@H]3CC[C@@]21C
Potency [1]: inactive | Potency [2]: inactive | outcome [3]: inactive | outcome [8]: inactive

ClCCN1CCCC1
Potency [1]: inactive | Potency [2]: inactive | outcome [3]: inactive | outcome [8]: inactive

c1ccc(CN2CCNCC2)cc1
Potency [1]: inactive | Potency [2]: inactive | outcome [3]: inactive | outcome [8]: inactive | Potency [9]: inactive

CCN[C@@H](C)Cc1ccccc1
Potency [1]: inactive | Potency [2]: inactive | outcome [3]: inactive | outcome [8]: inactive

C=CCN1C[C@H](C)N([C@H](c2ccc(C(=O)N(CC)CC)cc2)c2cccc(OC)c2)C[C@H]1C
Potency [1]: inactive | Potency [2]: inactive | outcome [3]: inactive | outcome [8]: inactive | Potency [9]: inactive

C=CCC1([C@H](C)CCC)C(=O)NC(=O)NC1=O
Potency [1]: inactive | Potency [2]: inactive | outcome [3]: inactive | outcome [8]: inactive

O=C(Nc1ccc(Br)cc1)c1cc(Br)cc(Br)c1O
Potency [1]: inactive | Potency [2]: 3.16 µM (active) | outcome [3]: inactive | outcome [8]: inactive
